Details in all cases: mRNA level, 48 h; actives raise or lower the signal
Read-out in experiment [1]: Paternally Expressed 10 (PEG10), PEG10 (gene 23089)
As to the kind of experiment: LTEA_HepaRG_PEG10: Life Technologies and Expression Analysis (LTEA) Assay for Paternally Expressed 10 (PEG10) using HepaRG (AID 2283520). In a few lines: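 PEG10 transcript measured by Fluidigm qRT-PCR, normalized to three housekeeping genes, in HepaRG cells treated 48 h (highest 100 uM, half-log steps, 0.5% DMSO vehicle). Cells plated 48 h before switching to serum-free induction medium.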

Read-out in experiment [2]: Nuclear factor NF-kappa-B p105 subunit (Homo sapiens) (UniProt P19838)
As to the kind of experiment: LTEA_HepaRG_NFKB1: Life Technologies and Expression Analysis (LTEA) Assay for Nuclear Factor Kappa B Subunit 1 (NFKB1) using HepaRG (AID 2283521). In a few lines:
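Differentiated human HepaRG cells were exposed for 48 h in serum-free induction medium to eight concentrations (top 100 uM, half-log steps, 0.5% DMSO), in duplicate. NFKB1 mRNA was measured by TaqMan qRT-PCR, normalized to ACTB/GAPDH/POLR2A, and fitted bidirectionally against DMSO.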

Read-out in experiment [3]: Protein phosphatase 2A (PPP2R4), PTPA (gene 5524)
Put plainly: LTEA_HepaRG_PPP2R4: Life Technologies and Expression Analysis (LTEA) Assay for Protein phosphatase 2A (PPP2R4) using HepaRG (AID 2283522). In a few lines: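 Expression was quantified by Fluidigm qRT-PCR normalised to three housekeeping genes after 48 h treatment. Human HepaRG cells received an 8-point series from 100 µM downward by half-logs, in duplicate with 0.5% DMSO vehicle and 1 mM phenobarbital as induction control.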

Read-out in experiment [4]: Phosphatase and tensin (PTEN), PTEN (gene 5728)
Put plainly: LTEA_HepaRG_PTEN: Life Technologies and Expression Analysis (LTEA) Assay for Phosphatase and tensin (PTEN) using HepaRG (AID 2283523). The gist of the method:
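Read-out: TaqMan qRT-PCR of PTEN transcript, normalized to three housekeeping genes, fitted in both directions against 0.5% DMSO. Differentiated human HepaRG cultures received chemicals for 48 h, eight-point half-log series topping at 100 uM.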

Read-out in experiment [5]: solute carrier (SLC22A1), SLC22A1 (gene 6580)
As to the kind of experiment: LTEA_HepaRG_SLC22A1: Life Technologies and Expression Analysis (LTEA) Assay for solute carrier (SLC22A1) using HepaRG (AID 2283524). In a few lines:
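Transcript level of SLC22A1 quantified by qRT-PCR (normalized to three housekeeping genes) after 48 h chemical exposure of HepaRG cells, eight concentrations up to 100 µM, half-log steps, 0.5% DMSO vehicle. Gain or loss relative to DMSO fitted bidirectionally.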

Read-out in experiment [6]: Pyruvate Dehydrogenase Kinase 4 (PDK4), PDK4 (gene 5166)
As to the kind of experiment: LTEA_HepaRG_PDK4: Life Technologies and Expression Analysis (LTEA) Assay for Pyruvate Dehydrogenase Kinase 4 (PDK4) using HepaRG (AID 2283525). In a few lines: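 Readout is qRT-PCR of PDK4 transcript, normalized to three housekeeping genes, with bidirectional fitting against 0.5% DMSO vehicle. Differentiated HepaRG cells were treated 48 h in serum-free induction medium, duplicate wells, eight-point half-log series topping at 100 uM.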

Read-out in experiment [7]: NAD(P)H dehydrogenase [quinone] 1 (NQO1), NQO1 (gene 1728)
As to the kind of experiment: LTEA_HepaRG_NQO1: Life Technologies and Expression Analysis (LTEA) Assay for NAD(P)H dehydrogenase [quinone] 1 (NQO1) using HepaRG (AID 2283526). The gist of the method: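 NQO1 transcript induction or loss measured by TaqMan qRT-PCR, referenced to three housekeeping genes and fitted bidirectionally against 0.5% DMSO. HepaRG cultures exposed 48 h, duplicate, eight-point half-log series, top 100 uM.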

Read-out in experiment [8]: Nuclear factor erythroid 2-related factor 2 (Homo sapiens) (UniProt Q16236)
As to the kind of experiment: LTEA_HepaRG_NFE2L2: Life Technologies and Expression Analysis (LTEA) Assay for Nuclear factor erythroid 2-related factor 2 (NFE2L2) Transcription Factor using HepaRG (AID 2283527).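 Note: TaqMan qRT-PCR transcript level normalised to ACTB GAPDH and POLR2A housekeeping genes.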 In a few lines:
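NFE2L2 transcript level was read by qRT-PCR (housekeeping ACTB/GAPDH/POLR2A normalisation) after 48 h chemical treatment of HepaRG in serum-free induction medium. Duplicate 8-point half-log curves, top 100 uM, 0.5% DMSO vehicle; up- or down-regulation fitted against vehicle.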

Read-out in experiment [9]: Signal transducer and activator of transcription 3 (Homo sapiens) (UniProt P40763)
As to the kind of experiment: LTEA_HepaRG_STAT3: Life Technologies and Expression Analysis (LTEA) Assay for Signal transducer and activator of transcription (STAT3) using HepaRG (AID 2283529). The gist of the method:
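STAT3 transcript quantified by qRT-PCR against three housekeeping genes (ACTB, GAPDH, POLR2A), fitted both directions relative to DMSO. HepaRG cultures exposed 48 h to eight half-log concentrations, top 100 uM, 0.5% DMSO, serum-free induction medium.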

Read-out in experiment [10]: solute carrier (SLCO1B1), SLCO1B1 (gene 10599)
Put plainly: LTEA_HepaRG_SLCO1B1: Life Technologies and Expression Analysis (LTEA) Assay for solute carrier (SLCO1B1) using HepaRG (AID 2283530). In a few lines:
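Human HepaRG cultures treated for 48 h with an eight-concentration half-log series topping at 100 uM; SLCO1B1 measured by qRT-PCR and fitted bidirectionally relative to DMSO.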

Read-out in experiment [11]: sulfotransferase 2A1 (SULT2A1), SULT2A1 (gene 6822)
As to the kind of experiment: LTEA_HepaRG_SULT2A1: Life Technologies and Expression Analysis (LTEA) Assay for sulfotransferase 2A1 (SULT2A1) using HepaRG (AID 2283531). The gist of the method: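 Gene-expression endpoint in a human liver cell line: SULT2A1 mRNA change after 48 h chemical treatment, curves fitted in both directions relative to 0.5% DMSO vehicle. Concentrations spanned eight half-log steps from 100 uM.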

Read-out in experiment [12]: Transforming Growth Factor (TGFA), TGFA (gene 7039)
Put plainly: LTEA_HepaRG_TGFA: Life Technologies and Expression Analysis (LTEA) Assay for Transforming Growth Factor (TGFA) using HepaRG (AID 2283532). In a few lines:
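TGFA transcript quantified by qRT-PCR (Fluidigm arrays) against three housekeeping genes, after 48 hours chemical treatment of HepaRG cells. Top concentration 100 uM with half-log dilutions, 8 points, duplicates, 0.5% DMSO.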

Read-out in experiment [13]: Transforming Growth Factor (TGFB1), TGFB1 (gene 7040)
Put plainly: LTEA_HepaRG_TGFB1: Life Technologies and Expression Analysis (LTEA) Assay for Transforming Growth Factor (TGFB1) Transporter using HepaRG (AID 2283533). The gist of the method:
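Eight-point concentration-response (max 100 uM, half-log) in HepaRG under serum-free induction conditions, 48 h. TGFB1 mRNA by qRT-PCR, housekeeping-normalized.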

Read-out in a further experiment: TIMP1, TIMP1 (gene 7076)
Put plainly: LTEA_HepaRG_TIMP1: Life Technologies and Expression Analysis (LTEA) Assay for TIMP1 using HepaRG (AID 2283534).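 Note: TaqMan qRT-PCR signal normalized to ACTB GAPDH and POLR2A housekeeping genes.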 In a few lines: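 TIMP1 induction or repression in HepaRG cells after 48 h chemical exposure (eight concentrations, highest 100 uM), assessed by normalized qRT-PCR with bidirectional fitting to DMSO controls.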

Read-out in experiment [14]: Tumor necrosis factor receptor 1 (TNFRSF1A), TNFRSF1A (gene 7132)
As to the kind of experiment: LTEA_HepaRG_TNFRSF1A: Life Technologies and Expression Analysis (LTEA) Assay for Tumor necrosis factor receptor 1 (TNFRSF1A) using HepaRG (AID 2283535). The gist of the method: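 Assay uses 48 h chemical treatment of differentiated HepaRG monolayers, tested in duplicate at eight concentrations from 100 uM downward in 0.5% DMSO. mRNA is normalized to ACTB, GAPDH and POLR2A, with induction or suppression fitted relative to vehicle.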

Read-out in experiment [15]: Thyroid Hormone Responsive (THRSP), THRSP (gene 7069)
Put plainly: LTEA_HepaRG_THRSP: Life Technologies and Expression Analysis (LTEA) Assay for Thyroid Hormone Responsive (THRSP) using HepaRG (AID 2283536). The gist of the method: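 THRSP transcript quantified by Fluidigm qRT-PCR against three housekeeping genes after 48 h chemical exposure of HepaRG cells in serum-free induction medium; eight-point half-log series, top 100 uM, 0.5% DMSO vehicle, duplicate wells.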

Read-out in experiment [16]: Cellular tumor antigen p53 (Homo sapiens) (UniProt P04637)
As to the kind of experiment: LTEA_HepaRG_TP53: Life Technologies and Expression Analysis (LTEA) Assay for Tumor Protein P53 (TP53) using HepaRG (AID 2283537). In a few lines:
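HepaRG, 48 h exposure, top 100 uM, half-log 8-point, 0.5% DMSO vehicle, duplicates. Read: TP53 mRNA by TaqMan qRT-PCR, normalised to ACTB/GAPDH/POLR2A; bidirectional fit vs DMSO.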

Read-out in experiment [17]: UDP glucuronosyltransferase (UGT1A1), UGT1A1 (gene 54658)
Put plainly: LTEA_HepaRG_UGT1A1: Life Technologies and Expression Analysis (LTEA) Assay for UDP glucuronosyltransferase (UGT1A1) using HepaRG (AID 2283538). The gist of the method:
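UGT1A1 transcript level, measured by qRT-PCR with three housekeeping genes for normalization, after 48 h treatment of human HepaRG cells (0.5% DMSO, duplicates, up to 100 uM, half-log steps, 8 points). Curves fit both directions against DMSO baseline.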

Read-out in experiment [18]: matrix metalloproteinase-3 (MMP3), MMP3 (gene 4314)
Put plainly: LTEA_HepaRG_MMP3: Life Technologies and Expression Analysis (LTEA) Assay for matrix metalloproteinase-3 (MMP3) using HepaRG (AID 2283519). In a few lines:
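Fluidigm-based TaqMan qRT-PCR, normalized to ACTB, GAPDH and POLR2A and fitted bidirectionally versus 0.5% DMSO, measured transcript levels. Treatment: duplicate 48 h exposures of HepaRG cells, ~100,000/well, to eight half-log concentrations topping at 100 uM.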

Read-out in experiment [19]: succinate dehydrogenase complex iron sulfur subunit B (SDHB), SDHB (gene 6390)
Put plainly: LTEA_HepaRG_SDHB: Life Technologies and Expression Analysis (LTEA) Assay for succinate dehydrogenase complex iron sulfur subunit B (SDHB) using HepaRG (AID 2283528). In a few lines: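 HepaRG, 48 h exposure, 8-pt half-log series from 100 uM in 0.5% DMSO, duplicates. Readout: SDHB mRNA by Fluidigm qRT-PCR vs housekeeping genes; bidirectional fit relative to DMSO.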

This passage reports outcome and AC50 results from PubChem BioAssay (EPA / NIEHS).

Calls of active or inactive are those of the source. Rule for the calls: active = hit-call score of the fitted dose curve at least 0.9, where 1 is the maximum; inactive = score below 0.9.

Nuclear factor NF-kappa-B p105 subunit (Homo sapiens), sequence (P19838 whole entry, looked up): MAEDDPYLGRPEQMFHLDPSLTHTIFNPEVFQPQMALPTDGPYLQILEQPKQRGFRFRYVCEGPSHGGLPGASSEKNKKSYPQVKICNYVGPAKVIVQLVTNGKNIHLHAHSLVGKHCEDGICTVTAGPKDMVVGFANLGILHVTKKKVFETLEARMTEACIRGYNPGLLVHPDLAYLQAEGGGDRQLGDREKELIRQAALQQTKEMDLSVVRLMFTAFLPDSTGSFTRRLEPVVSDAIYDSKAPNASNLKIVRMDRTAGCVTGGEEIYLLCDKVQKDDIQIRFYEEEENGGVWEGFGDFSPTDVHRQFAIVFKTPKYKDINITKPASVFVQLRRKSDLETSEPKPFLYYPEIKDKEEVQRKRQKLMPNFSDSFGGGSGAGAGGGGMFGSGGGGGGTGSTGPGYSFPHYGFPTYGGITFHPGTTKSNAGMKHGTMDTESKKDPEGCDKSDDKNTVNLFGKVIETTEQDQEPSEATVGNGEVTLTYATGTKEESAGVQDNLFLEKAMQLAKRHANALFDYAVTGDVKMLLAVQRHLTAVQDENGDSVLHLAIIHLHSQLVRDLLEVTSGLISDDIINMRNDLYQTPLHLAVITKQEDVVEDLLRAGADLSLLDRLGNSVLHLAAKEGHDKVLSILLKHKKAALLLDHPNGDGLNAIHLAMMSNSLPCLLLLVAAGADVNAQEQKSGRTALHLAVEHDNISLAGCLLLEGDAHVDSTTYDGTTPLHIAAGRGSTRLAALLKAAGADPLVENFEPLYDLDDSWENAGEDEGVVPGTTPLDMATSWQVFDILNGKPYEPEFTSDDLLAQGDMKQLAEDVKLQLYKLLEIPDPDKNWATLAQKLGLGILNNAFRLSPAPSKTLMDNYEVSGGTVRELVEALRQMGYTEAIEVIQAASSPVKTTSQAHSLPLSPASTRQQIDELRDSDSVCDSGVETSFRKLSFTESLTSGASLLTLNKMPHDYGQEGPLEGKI
Nuclear factor erythroid 2-related factor 2 (Homo sapiens), sequence (Q16236 whole entry, looked up): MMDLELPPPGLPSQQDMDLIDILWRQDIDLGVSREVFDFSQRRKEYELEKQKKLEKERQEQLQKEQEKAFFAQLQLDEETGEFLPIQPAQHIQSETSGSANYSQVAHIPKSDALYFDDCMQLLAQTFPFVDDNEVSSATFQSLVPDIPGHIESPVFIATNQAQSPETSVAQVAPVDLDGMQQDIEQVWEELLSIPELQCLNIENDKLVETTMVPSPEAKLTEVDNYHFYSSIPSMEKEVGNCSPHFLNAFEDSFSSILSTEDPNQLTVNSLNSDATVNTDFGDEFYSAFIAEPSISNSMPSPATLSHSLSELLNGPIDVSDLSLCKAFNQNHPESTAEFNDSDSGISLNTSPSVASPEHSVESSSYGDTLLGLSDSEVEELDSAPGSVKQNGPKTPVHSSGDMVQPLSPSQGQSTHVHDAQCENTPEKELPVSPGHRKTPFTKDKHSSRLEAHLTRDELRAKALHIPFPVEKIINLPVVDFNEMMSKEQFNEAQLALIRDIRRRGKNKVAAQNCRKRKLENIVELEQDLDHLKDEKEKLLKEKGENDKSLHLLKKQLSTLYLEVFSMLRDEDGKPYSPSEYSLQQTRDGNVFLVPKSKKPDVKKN
Cellular tumor antigen p53 (Homo sapiens), sequence (P04637 whole entry, looked up): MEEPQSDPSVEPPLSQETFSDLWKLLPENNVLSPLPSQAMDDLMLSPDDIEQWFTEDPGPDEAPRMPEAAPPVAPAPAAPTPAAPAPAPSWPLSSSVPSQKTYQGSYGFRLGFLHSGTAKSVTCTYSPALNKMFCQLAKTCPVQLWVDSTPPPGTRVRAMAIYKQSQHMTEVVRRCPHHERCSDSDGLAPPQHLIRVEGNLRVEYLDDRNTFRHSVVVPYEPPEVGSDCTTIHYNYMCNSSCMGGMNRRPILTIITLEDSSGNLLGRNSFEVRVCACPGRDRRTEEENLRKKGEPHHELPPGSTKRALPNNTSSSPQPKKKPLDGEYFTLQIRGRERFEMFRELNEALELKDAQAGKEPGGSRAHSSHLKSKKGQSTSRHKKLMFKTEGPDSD
Signal transducer and activator of transcription 3 (Homo sapiens), sequence (P40763 whole entry, looked up): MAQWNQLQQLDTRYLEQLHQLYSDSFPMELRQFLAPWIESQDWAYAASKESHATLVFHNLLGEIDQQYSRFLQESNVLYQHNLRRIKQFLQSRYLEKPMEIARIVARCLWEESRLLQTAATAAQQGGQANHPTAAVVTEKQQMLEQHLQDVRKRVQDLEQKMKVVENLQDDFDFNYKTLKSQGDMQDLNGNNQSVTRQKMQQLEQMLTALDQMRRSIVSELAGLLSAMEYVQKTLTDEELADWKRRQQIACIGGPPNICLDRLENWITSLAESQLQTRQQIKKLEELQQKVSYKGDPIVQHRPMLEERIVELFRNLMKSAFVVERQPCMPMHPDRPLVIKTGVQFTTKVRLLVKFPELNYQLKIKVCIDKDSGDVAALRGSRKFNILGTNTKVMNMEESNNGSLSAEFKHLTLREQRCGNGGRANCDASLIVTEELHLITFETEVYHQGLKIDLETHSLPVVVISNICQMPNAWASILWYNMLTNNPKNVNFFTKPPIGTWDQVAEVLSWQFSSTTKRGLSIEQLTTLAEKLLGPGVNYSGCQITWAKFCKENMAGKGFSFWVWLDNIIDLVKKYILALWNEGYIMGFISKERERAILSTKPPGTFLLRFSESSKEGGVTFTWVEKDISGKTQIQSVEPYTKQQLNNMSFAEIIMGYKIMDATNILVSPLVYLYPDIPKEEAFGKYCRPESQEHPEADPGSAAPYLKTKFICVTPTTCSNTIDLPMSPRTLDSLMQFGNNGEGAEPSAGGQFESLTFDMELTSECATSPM

For `COc1cc(C=O)ccc1O`, the result in experiment [1], in experiment [2], in experiment [3], in experiment [4], in [5] and in [6] was inactive. The compound was classed as inactive in experiment [7], in [8], in experiment [9], in experiment [10], in experiment [11] and in [12]. The outcome was “inactive” in [13]; “inactive” in the experiment with TIMP1, TIMP1 (gene 7076); “inactive” in experiment [14]; “inactive” in [15]; “inactive” in experiment [16]; “inactive” in experiment [17].

`O=c1[nH]cc(F)c(=O)[nH]1`: the outcome in experiment [18], in experiment [1], in [4], in experiment [7], in experiment [8] and in [19] was inactive. The outcome in experiment [9] was “inactive”; in experiment [10], “inactive”; in experiment [11], “inactive”; in experiment [12] it was “inactive”; in experiment [13], “inactive”; in the experiment with TIMP1, TIMP1 (gene 7076), “inactive”. The call in experiment [14] and in experiment [16] was inactive. The AC50 in experiment [3], in experiment [5] and in [15] was 51 µM (active) throughout.

In the case of `Cc1ccc(C(C)C)c(O)c1`, the compound was called inactive in experiment [1], in [2], in experiment [3], in experiment [4], in experiment [5] and in experiment [6]. The result in experiment [7], in experiment [8], in experiment [10], in experiment [11], in [12] and in [13] was inactive. In addition, the outcome is “inactive” with TIMP1, TIMP1 (gene 7076); “inactive” in [14]; “inactive” in experiment [16].

In the case of `CCCCCCCCCCCC(=O)OC`, the outcome in [1], in experiment [2], in [3], in experiment [4], in [5] and in experiment [7] was inactive. The outcome in [8] is “inactive”; in [10], “inactive”; in [11] it was “inactive”; in [12], “inactive”; in [13], “inactive”; in the experiment with TIMP1, TIMP1 (gene 7076) it was “inactive”. The compound was called inactive in experiment [14], in experiment [15], in experiment [16] and in [17].
